The values below come from PubChem BioAssay AID1478 (National Center for Advancing Translational Sciences (NCATS), 2009).

Out of some 200,000 compounds screened, about 860 (0.43%) were called active. Only a selection was taken, and actives are over-represented in it overall. A number with no mark means an inactive call. Calls follow the shape of the dose curve; as a rule, active = well fitted inhibition curve with a large enough effect; inconclusive = small, poorly fitted or top-dose-only effect; inactive = flat fitted curve, though single readings scatter.
Potency is read from the fitted curve at half-maximal effect.

Cruzipain (Trypanosoma cruzi), sequence (P25779 123-467 limits assumed): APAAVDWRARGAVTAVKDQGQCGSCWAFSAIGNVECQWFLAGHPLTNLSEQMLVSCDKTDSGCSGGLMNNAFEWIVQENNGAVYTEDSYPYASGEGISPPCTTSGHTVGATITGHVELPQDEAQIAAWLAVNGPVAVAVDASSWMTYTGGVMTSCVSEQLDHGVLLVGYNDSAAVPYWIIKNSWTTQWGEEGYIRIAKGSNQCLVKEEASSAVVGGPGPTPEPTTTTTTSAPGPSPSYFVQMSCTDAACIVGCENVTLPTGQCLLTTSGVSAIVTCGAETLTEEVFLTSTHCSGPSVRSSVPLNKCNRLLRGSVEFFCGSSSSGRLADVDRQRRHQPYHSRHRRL

This test concerns the target Cruzipain (Trypanosoma cruzi) (UniProt P25779). Put plainly: qHTS Assay for Promiscuous and Specific Inhibitors of Cruzain (with detergent). Also: nearly all actives have a fitted effect of over 40% in size. The following applies: purified cruzain, Z-FR-AMC fluorescence, 0.01% Triton. The method, then: Cruzain (3.4.22.51) is a cysteine protease from the tropical parasite Trypanosoma cruzi. Dual qHTS experiment was performed against the NCGC compound collection in order to 1) identify novel inhibitors of the enzyme and 2) profile the compound collection for promiscuous inhibitors operating via colloidal aggregation (by performing detergent-free and detergent-containing comparison screens). Cruzain was assayed by the use of fluorogenic coumarin-based substrate Z-FR-AMC: proteolytic cleavage releases AMC, whose fluorescence is measured at 360 nm excitation and 450 nm emission. Purified cruzain was supplied by the labs of Prof. James McKerrow and Brian Shoichet, UC San Francisco.
This assay had 0.01% Triton X-100 concentration. See also releated assay "qHTS Assay for Promiscuous and Specific Inhibitors of Cruzain (without detergent)" with 0.00005% Triton X-100.
See following references for additional details:
Assay Provider: Shoichet, Brian; University of California, San Fancisco
Screening Center PI: Austin, C.P.
Screening Center: NIH Chemical Genomics Center [NCGC]
Buffer: 100 mM Sodium Acetate, pH 5.5, 5 mM DTT, Triton X-100 concentration: 0.01%.
Buffer in columns 3 and 4 as negative control (no enzyme).
Substrate solution: 2 uM final concentration of Z-FR-AMC (catalog number I-1160, Bachem) dispensed throughout the plate.
Enzyme: 1.5 nM Cruzain final concentration in columns 1, 2, 5-48. Column 1 is neutral (100% activity). Column 2 contained titration of covalent inhibitor K11777, starting concentration 1 mM, then 1:2 dilution in duplicate).
Three uL of enzyme or buffer were dispensed to 1536-well Greiner black solid bottom plates. Compounds and controls (23 nL) were transferred via Kalypsys PinTool. The plates were incubated for 15 min at room temperature, and then 1 uL of substrate solution was added to start the reaction. The plates were immediately transferred to and read 4 times every 30 seconds for 2 min on ViewLux High-throughput CCD imager (Perkin-Elmer) using 360 nm excitation and 450 nm emission fluorescence protocol. The fluorescence intensity difference between the third and the first time points (time lapse of 60 seconds) was used to compute reaction progress.
`COc1cc(OC)cc(C(=O)Nc2cc3nn(-c4ccccc4)nc3cc2Cl)c1`: the max response, negative = inhibition was 6.82%.

Consider `CNc1nc(SC)nc(N(C#N)CC(=O)OC)n1`, for which the Potency is 17.8 µM (active). On to `CCn1cc2nc(SCc3cccc(F)c3)n(CCc3ccccc3)c(=O)c2n1`, for which the max response, negative = inhibition is -3.27%.

Take `COC(=O)C(C)N(C#N)c1nc(C)nc(C)n1` (stereo not given): the max response, negative = inhibition is 4.3%. As to `CC(=O)c1ccc2c(ccc3ccccc32)c1`, the max response, negative = inhibition is -9.87%. On the same count and under the same terms, as for `COc1ccc(-c2nc3scc(CCNS(=O)(=O)c4cc(F)ccc4OC)n3n2)cc1OC`, the figure is -6.79%; as for `O=S(=O)(NCCc1nnc2ccc(SCc3ccc(Cl)cc3Cl)nn12)c1ccccc1`, -7.61%. In the case of `O=S(=O)(c1ccc2nc(NCc3ccccc3Cl)ccc2c1)N1CCCCC1`, the max response, negative = inhibition is -1.7%. As to `Cc1cc(C)cc(NS(=O)(=O)c2ccc(-c3cc(C)no3)s2)c1`, the max response, negative = inhibition is -11.1%. In the case of `c1ccc2cc3c(NCCN4CCOCC4)ccnc3cc2c1`, the Potency is 28.2 µM (active). For the compound `Cc1ccc(S(=O)(=O)NC(=O)COc2ccccc2C)cc1`, the max response, negative = inhibition is -0.523%. Consider `CC(=O)NC1=NN(C(C)=O)C(C)(c2ccc(Cl)s2)S1` (stereo not given), for which the Potency was 28.2 µM (active).

With `COc1ccc(-c2noc(-c3ccc(N4CCN(c5ccccc5)CC4)c([N+](=O)[O-])c3)n2)cc1OC`, the max response, negative = inhibition is -4.6%. Regarding `O=c1cc2nc(-c3ccccc3)nc(SCCOc3ccc(Cl)cc3)n2[nH]1`, the max response, negative = inhibition is 0.045%.

Take `COc1ccc(Cc2nc3ccc(C(=O)NCc4ccc(OC)cc4OC)cc3o2)cc1`: the max response, negative = inhibition is -5.34%. Same read-out and setting: as for `Cc1cc(=O)c2cc(C(=O)Nc3cccc(C)c3C)ccc2[nH]1`, the figure is -3.15%. Regarding `COc1ccc(Cn2ccn(CC(=O)Nc3cc(C)ccc3C)c(=O)c2=O)cc1`, the max response, negative = inhibition was -6.93%.

For the compound `Cc1ccc(-n2c(SCC(=O)Nc3ncc(Cl)cc3Cl)nc3ccccc32)cc1`, the max response, negative = inhibition was 0.0613%. For the compound `CC(=O)c1c(O)c(C)c(O)c(Cc2c(O)c3c(c(C(=O)/C=C\c4ccccc4)c2O)OC(C)(C)C=C3)c1O`, the Potency is 31.6 µM (active). Regarding `Nc1nc(SCc2ccccc2Cl)n[nH]1`, the max response, negative = inhibition is 1.94%. Still for that read-out and setting: the figure for `O=C(Nc1cc(C(F)(F)F)ccc1Cl)c1nc2ccccc2nc1N1CCCCC1` is 2.61%; for `CC(=O)NC1=NN(C(C)=O)C(C)(c2ccc(C)cc2)S1` (stereo not given) it is -0.836%. `CCOc1ccc(/C=N/NC(N)=S)cc1`: the max response, negative = inhibition was -18.1%. Same read-out and setting: the figure for `COC(=O)c1sccc1S(=O)(=O)N(CC(=O)Nc1ccc(C)c(F)c1)c1ccc(C)c(C)c1` is -3.08%; for `O=C(NCc1ccccc1)C(=O)NCC(c1ccco1)S(=O)(=O)c1ccc(Cl)cc1` (stereo not given) it is -1.1%.

For `CCCCCn1c(CCNC(=O)c2ccc(F)cc2)nc2ccccc21`, the Potency was 4.47 µM (active). Turning to `COc1cc(OC)c(NC(=O)c2cnc(N3CCCC3)nc2C)cc1Cl`, the max response, negative = inhibition was -6.84%. Still for that read-out and setting: the figure for `c1cncc(-c2nc(N3CCNCC3)c3ccccc3n2)c1` is -1.38%; for `Cc1ccc(C2C=C(c3ccc(Cl)cc3)Nc3nc(NC(=O)CCC(=O)O)nn32)cc1` (stereo not given) it is 0.942%. As for `CCCn1c(-c2ccc(F)cc2)nc2c(NCC3CCCN3CC)nc(C)nc21` (stereo not given), the max response, negative = inhibition is -1.1%. Take `CCOC(=O)c1c(C)[nH]c(CCC(=O)Nc2ccc(OC)c(OC)c2)c1C`: the max response, negative = inhibition was 2.38%. The same measure, in the same setting: the figure for `Cc1ccc(-c2onc(C)c2C)cc1S(=O)(=O)Nc1ccccn1` is -0.474%; for `Cc1ccc(-c2cc(C(=O)Oc3ccccc3Cl)no2)cc1C` it is -5.97%; for `CCOc1cccc(C(=O)Nc2nnc(S(=O)(=O)N(C)c3ccc(C)cc3)s2)c1` it is -2.64%.

As for `Cc1ccccc1OCC(=O)NCC(=O)OCC(=O)c1ccc2ccccc2c1`, the Potency was 5.01 µM (active).

Regarding `COc1ccccc1CNc1ccc(-c2nc(-c3ccccc3C)no2)cc1[N+](=O)[O-]`, the max response, negative = inhibition was -3.81%. Consider `COc1ccc(Cl)cc1NC(=O)Cn1c(=O)c2ccccc2n2nncc12`, for which the max response, negative = inhibition is -4.81%. For `CCCNC(=O)c1ccc2c(c1)ncn2-c1ccc(C)cc1C`, the max response, negative = inhibition is 0.948%. On the same count and under the same terms, as for `Cc1ccccc1CSc1nc2c([nH]c3ccccc32)c(=O)n1C`, the figure is -1.56%; as for `Cc1cc(-c2ccc(C)c(S(=O)(=O)N3c4ccccc4CC3C)c2)on1` (stereo not given), -1.84%; as for `CCOc1ccc(CNC(=O)C2CCCN(c3nnc(C)c4c(C)n(-c5ccccc5)nc34)C2)cc1` (stereo not given), -6.21%. On the same count and under the same terms, as for `CCCCCn1c(=O)[nH]c2cc(C(=O)Nc3ccc(F)cc3)ccc2c1=O`, the figure is -0.504%; as for `O=C(CCS(=O)(=O)c1ccc2c(c1)NC(=O)CO2)Nc1cccc(C(F)(F)F)c1`, -1.23%.

For the compound `CCN1CCCC1CNc1ncnc2c1[nH]c1ccc(F)cc12` (stereo not given), the Potency was 25.1 µM (active).

For the compound `CC(=O)c1cccc(Nc2ccc3cc(S(=O)(=O)N4CCC(C)CC4)ccc3n2)c1`, the max response, negative = inhibition is -2.76%.
